# Data reported in PubChem BioAssay (Tox21).
# Results filed as inconclusive are left out. A call without a number means that no potency is given here. Calls of active or inactive are those of the source. Unless noted, the call rests on the fitted dose curve.
# Columns and labels:
# [1] = molecular target: Gonadotropin-releasing hormone receptor (Homo sapiens) (UniProt P30968); assay: Human gonadotropin-releasing hormone receptor (GnRHR) small molecule agonists, calcium flux assay in GnRHR-HEK293 cells (AID 1920063); further: nearly all actives have a fitted effect of over 35% in size
# In short: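 We seeded human GnRHR-expressing HEK293 cells for 18 hours, loaded them with calcium dye for an hour at 37 C, added test compounds, and recorded fluorescence intensity kinetically for three minutes.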
# [2] = molecular target: KiSS-1 receptor (Homo sapiens) (UniProt Q969F8); assay: Human kisspeptin (KISS1R) small molecule agonists, calcium flux assay in KISS1R-HEK293 cells (AID 1920064; active means well fitted activation curve with a large enough effect in the repeat runs)
# In short: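 Kinetic calcium assay, 1 s sampling over 3 min at Ex/Em 480/540, in HEK293 cells engineered with human KISS1R; compounds delivered in DMSO after 1 h dye loading.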
# [3] = G protein-coupled receptor (GPCR) small molecule agonists, calcium flux assay: HEK293 wild type cell line counter screen (AID 1920065)
# In short: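 Calcium-sensitive dye, loaded 1 h at 37 C into cells cultured 18 h, reports compound-evoked calcium release as fluorescence (Ex/Em 480/540), measured over 3 min. Agonist mode; 15-point titrations, triplicate.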
# [4] = p53 small molecule agonists, cell-based qHTS assay with human liver microsomes (AID 1963577)
# In short: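 Fluorescence of the beta-lactamase reporter in p53RE-bla cells, detected with LiveBLAzer substrate (2 h, room temperature, dark), served as the read-out after 16 h compound exposure at 37 C with human liver microsomes and NADPH, each 0.5 mg/mL final.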
# [5] = p53 small molecule agonists, cell-based qHTS assay with rat liver microsomes (AID 1963578)
# In short: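 Cells carrying a p53 response element–beta-lactamase reporter were plated and rested 5 h, then dosed with compound in DMSO plus rat liver microsomes and NADPH, each at 0.5 mg/mL final. After 16 h at 37 C, LiveBLAzer substrate was added for 2 h.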
# [6] = p53 small molecule agonists, cell-based qHTS assay with human liver microsomes: qHTS cell viability counter screen (AID 1963579); further: nearly all actives have a fitted effect of over 45% in size
# In short: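 Cytotoxicity counter screen: p53RE-bla, 4,000 cells/well; 5 h settle, 37 C/5% CO2; cpd + HLM 0.5 mg/mL + NADPH 0.5 mg/mL (final); 16 h, 37 C; CellTiter-Glo, 30 min RT, luminescence.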
# [7] = p53 small molecule agonists, cell-based qHTS assay with rat liver microsomes: qHTS cell viability counter screen (AID 1963580); further: nearly all actives have a fitted effect of over 45% in size
# In short: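 In HCT-116 cells carrying a p53 response element-bla reporter, compounds were metabolically activated in situ by rat liver microsomes with NADPH over 16 h. Cell ATP content then served as the cytotoxicity measure.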
# [8] = p53 small molecule agonists, cell-based qHTS assay: qHTS cell viability counter screen (AID 1963581); further: nearly all actives have a fitted effect of over 45% in size
# In short: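 Following 5 h attachment, HCT-116 p53RE-bla cells took up compound for 16 h at 37 C; the reporter was read with B/G FRET substrate (2 h RT), and viability then via CellTiter-Glo ATP luminescence.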
# [9] = p53 small molecule agonists, cell-based qHTS assay (AID 1963582; active means well fitted activation curve with a large enough effect in the signal ratio in the repeat runs, not every such curve was filed as active; the % refers to the signal ratio)
# In short: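 In this cell-based concentration-response screen, a p53 response element drives beta-lactamase; cells received DMSO-borne compounds after 5 h culture and were incubated a further 16 h before FRET substrate development.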
# [10] = molecular target: 5-hydroxytryptamine receptor 2A (Homo sapiens) (UniProt P28223); assay: 5-hydroxytryptamine receptor 2A (HTR2A) small molecule antagonists, cell-based qHTS assay (AID 1963586); further: nearly all actives have a fitted effect of over 45% in size; further: potency means the concentration at half of the fitted maximal effect
# In short: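 Antagonist-mode intracellular calcium assay: DOI (4 nM) added after 5 min compound pre-incubation at room temperature to dye-loaded HTR2A-CHO cells. Fluorescence followed for 3 min, sampled every second.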
# [11] = molecular target: 5-hydroxytryptamine receptor 2A (Homo sapiens) (UniProt P28223); assay: 5-hydroxytryptamine receptor 2A (HTR2A) small molecule agonists, cell-based qHTS assay (AID 1963587); further: nearly all actives have a fitted effect of over 30% in size; further: potency means the concentration at half of the fitted maximal effect
# In short: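 HTR2A-CHO cells, plated 18 h at 37 C/5% CO2, dye-loaded 1 h at 37 C; compounds in DMSO added by pin tool (agonist mode). Intracellular calcium flux read as kinetic fluorescence on FDSS over 2 min at 1 s intervals.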
# [12] = molecular target: Muscarinic acetylcholine receptor M1 (Homo sapiens) (UniProt P11229); assay: Cholinergic receptor muscarinic 1 (CHRM1) small molecule antagonists, cell-based qHTS assay (AID 1963588); further: nearly all actives have a fitted effect of over 40% in size
# In short: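 CHRM1-CHO calcium-flux assay, antagonist mode. Cells were seeded 18 h, dye-loaded 1 h at 37 C and given compound for 5 min at RT, then acetylcholine was added at 50nM. FDSS fluorescence was read 3 min; 15 concentrations, three runs.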
# [13] = molecular target: Muscarinic acetylcholine receptor M1 (Homo sapiens) (UniProt P11229); assay: Cholinergic receptor muscarinic 1 (CHRM1) small molecule agonists, cell-based qHTS assay (AID 1963589); further: nearly all actives have a fitted effect of over 35% in size
# In short: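 Measures agonist-induced intracellular calcium rise. Stable human CHRM1 CHO line, 1 h dye load at 37 C, compounds from DMSO, kinetic fluorescence read.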
# [14] = cAMP Responsive Elements (CRE) small molecule agonists, cell-based qHTS assay (AID 1963590)
# In short: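 A CRE-responsive beta-lactamase reporter in HEK 293T cells was used. Treatment ran 3 h at 37 C; detection used LiveBLAzer B/G FRET substrate for 2 h at room temperature.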
# [15] = cAMP Responsive Elements (CRE) small molecule antagonists, cell-based qHTS assay (AID 1963591; active means well fitted inhibition curve with a large enough effect in the signal ratio in the repeat runs, not every such curve was filed as active; the % refers to the signal ratio)
# In short: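 HEK293T cells carrying a CRE-driven beta-lactamase reporter receive compound and NKH477 (0.25 uM final) for 3 h. Fluorescence from LiveBLAzer B/G FRET substrate is read after 2 h at room temperature.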
# [16] = molecular target: Beta-2 adrenergic receptor (Homo sapiens) (UniProt P07550); assay: Adrenergic beta2 receptor (ADRB2) small molecule antagonists, cell-based qHTS assay (AID 1963592); further: series mostly up to about 92 µM; nearly all actives have a fitted effect of over 50% in size
# In short: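 Cells (CHO, stable ADRB2 overexpression) incubated 18-20hr at 37C; compounds added from DMSO; agonist mix (1nM isoproterenol, 100uM IBMX, 25uM Ro-20-1724) added; 0.5hr RT; d2-cAMP and anti-cAMP-cryptate added; 1hr RT; 665/615 nm read.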
# [17] = molecular target: D(2) dopamine receptor (Homo sapiens) (UniProt P14416); assay: Dopamine D2 receptor (DRD2) small molecule agonists, cell-based qHTS assay (AID 1963594); further: nearly all actives have a fitted effect of over 35% in size
# In short: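 HEK293 cells stably expressing DRD2 were cultured 24 h at 37 C, then given Ro20-1724 (0.1 mM final) and compounds for 10 min at room temperature. NKH477 (200nM) was then added for 30 min. cAMP was read by HTRF.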
# [18] = molecular target: D(2) dopamine receptor (Homo sapiens) (UniProt P14416); assay: Dopamine D2 receptor (DRD2) small molecule antagonists, cell-based qHTS assay (AID 1963595; active means well fitted inhibition curve with a large enough effect in the signal ratio in the repeat runs, with a control signal flat; the % refers to the signal ratio)
# In short: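 Stable D2 receptor HEK293 line, 24 h after seeding. Compound preincubated 10 min, then quinpirole (12 nM) with forskolin analogue NKH477 (200 nM), 30 min, room temperature. Detection by time-resolved FRET of cAMP.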
# [19] = molecular target: Beta-2 adrenergic receptor (Homo sapiens) (UniProt P07550); assay: Adrenergic beta2 receptor (ADRB2) small molecule agonists, cell-based qHTS assay (AID 1963593);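 further: CHO cells stably overexpressing human ADRB2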
# In short: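 CHO cells stably over-expressing ADRB2 were plated overnight at 37C, then dosed with compounds plus a stimulation mix containing 100uM IBMX and 25uM Ro-20-1724 for 0.5hr at room temperature. cAMP was measured by HTRF competition, 1hr.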
# [20] = Nuclear factor erythroid 2-related factor 2/antioxidant responsive element (Nrf2/ARE) small molecule agonists: luciferase reporter gene qHTS assay in human keratinocytes (AID 1919969); further: nearly all actives have a fitted effect of over 35% in size; further: potency means the concentration at half of the fitted maximal effect
# Beta-2 adrenergic receptor (Homo sapiens), sequence (P07550 whole entry, looked up): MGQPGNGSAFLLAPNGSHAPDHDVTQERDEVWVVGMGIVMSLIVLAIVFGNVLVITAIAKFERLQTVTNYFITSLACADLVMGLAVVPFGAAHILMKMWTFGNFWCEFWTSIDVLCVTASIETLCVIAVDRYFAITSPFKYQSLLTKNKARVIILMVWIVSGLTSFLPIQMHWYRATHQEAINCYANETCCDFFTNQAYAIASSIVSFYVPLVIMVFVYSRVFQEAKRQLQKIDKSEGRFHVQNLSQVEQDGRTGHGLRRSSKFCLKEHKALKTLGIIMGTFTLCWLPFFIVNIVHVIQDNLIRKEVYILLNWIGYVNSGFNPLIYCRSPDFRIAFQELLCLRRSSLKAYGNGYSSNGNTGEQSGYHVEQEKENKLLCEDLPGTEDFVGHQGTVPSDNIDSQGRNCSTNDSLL
# Muscarinic acetylcholine receptor M1 (Homo sapiens), sequence (P11229 whole entry, looked up): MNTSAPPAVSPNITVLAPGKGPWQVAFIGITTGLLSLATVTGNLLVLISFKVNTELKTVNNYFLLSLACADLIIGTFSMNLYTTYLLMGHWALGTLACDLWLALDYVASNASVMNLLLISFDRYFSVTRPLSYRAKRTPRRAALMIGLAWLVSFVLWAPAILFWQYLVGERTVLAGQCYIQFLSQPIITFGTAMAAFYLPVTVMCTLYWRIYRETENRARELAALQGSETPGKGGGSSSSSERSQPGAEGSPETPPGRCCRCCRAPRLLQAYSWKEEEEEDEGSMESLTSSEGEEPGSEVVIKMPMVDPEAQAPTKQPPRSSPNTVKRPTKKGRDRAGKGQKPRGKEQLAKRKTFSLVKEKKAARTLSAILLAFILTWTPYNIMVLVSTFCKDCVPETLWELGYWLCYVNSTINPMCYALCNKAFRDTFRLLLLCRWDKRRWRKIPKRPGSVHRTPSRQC
# Gonadotropin-releasing hormone receptor (Homo sapiens), sequence (P30968 whole entry, looked up): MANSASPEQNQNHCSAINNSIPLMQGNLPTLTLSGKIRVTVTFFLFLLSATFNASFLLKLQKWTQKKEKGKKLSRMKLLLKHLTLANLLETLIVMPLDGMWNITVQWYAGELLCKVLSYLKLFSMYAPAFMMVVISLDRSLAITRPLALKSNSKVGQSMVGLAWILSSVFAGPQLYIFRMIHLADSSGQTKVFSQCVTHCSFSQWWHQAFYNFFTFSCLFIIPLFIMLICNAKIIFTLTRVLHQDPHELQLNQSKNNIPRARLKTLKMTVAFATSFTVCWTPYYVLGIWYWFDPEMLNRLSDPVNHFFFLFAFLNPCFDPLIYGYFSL
# KiSS-1 receptor (Homo sapiens), sequence (Q969F8 whole entry, looked up): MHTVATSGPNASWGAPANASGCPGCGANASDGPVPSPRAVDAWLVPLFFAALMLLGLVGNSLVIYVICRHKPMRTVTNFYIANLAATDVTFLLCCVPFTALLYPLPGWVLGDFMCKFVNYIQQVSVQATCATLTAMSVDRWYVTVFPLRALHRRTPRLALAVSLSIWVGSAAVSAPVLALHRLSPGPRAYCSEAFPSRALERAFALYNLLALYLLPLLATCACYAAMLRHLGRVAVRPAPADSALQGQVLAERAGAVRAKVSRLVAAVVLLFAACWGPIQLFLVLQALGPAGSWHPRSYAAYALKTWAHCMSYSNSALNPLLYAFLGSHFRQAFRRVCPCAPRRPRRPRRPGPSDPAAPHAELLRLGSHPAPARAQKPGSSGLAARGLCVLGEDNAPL
# 5-hydroxytryptamine receptor 2A (Homo sapiens), sequence (P28223 whole entry, looked up): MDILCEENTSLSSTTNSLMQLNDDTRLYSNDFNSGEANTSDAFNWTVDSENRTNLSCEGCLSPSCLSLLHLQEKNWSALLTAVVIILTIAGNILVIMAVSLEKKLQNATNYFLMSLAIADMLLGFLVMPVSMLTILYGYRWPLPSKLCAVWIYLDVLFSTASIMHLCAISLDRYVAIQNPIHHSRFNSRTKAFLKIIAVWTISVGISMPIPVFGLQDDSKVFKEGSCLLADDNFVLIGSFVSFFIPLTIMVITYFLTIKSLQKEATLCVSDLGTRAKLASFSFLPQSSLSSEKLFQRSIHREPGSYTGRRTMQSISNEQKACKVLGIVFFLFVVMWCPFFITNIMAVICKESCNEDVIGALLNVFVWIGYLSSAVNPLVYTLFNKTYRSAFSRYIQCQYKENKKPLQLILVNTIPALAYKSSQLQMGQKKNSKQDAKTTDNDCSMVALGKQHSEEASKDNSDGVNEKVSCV
# D(2) dopamine receptor (Homo sapiens), sequence (P14416 whole entry, looked up): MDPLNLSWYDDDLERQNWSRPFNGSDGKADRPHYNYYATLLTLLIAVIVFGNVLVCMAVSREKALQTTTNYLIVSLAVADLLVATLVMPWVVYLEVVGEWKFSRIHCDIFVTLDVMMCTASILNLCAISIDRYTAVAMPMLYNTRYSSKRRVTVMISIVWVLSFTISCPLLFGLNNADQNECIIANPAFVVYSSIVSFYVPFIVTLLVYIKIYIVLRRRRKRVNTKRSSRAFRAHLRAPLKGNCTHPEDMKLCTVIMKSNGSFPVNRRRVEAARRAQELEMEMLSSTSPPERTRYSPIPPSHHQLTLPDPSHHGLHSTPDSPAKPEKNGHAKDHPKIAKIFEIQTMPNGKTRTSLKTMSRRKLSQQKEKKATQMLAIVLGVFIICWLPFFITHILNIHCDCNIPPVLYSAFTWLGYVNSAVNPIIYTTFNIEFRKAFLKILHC
SMILES,Potency [1],Potency [2],Potency [3],Potency [4],Potency [5],Potency [6],Potency [7],Potency [8],Potency [9],Potency [10],Potency [11],Potency [12],Potency [13],Potency [14],Potency [15],Potency [16],Potency [17],Potency [18],Potency [19],Potency [20]
S=c1nccc[nH]1,inactive,inactive,inactive,inactive,inactive,inactive,inactive,inactive,inactive,inactive,inactive,inactive,inactive,inactive,inactive,inactive,inactive,inactive,,
C=C(C)C(=O)OCC(O)COc1ccc(C(C)(C)c2ccc(OCC(O)COC(=O)C(=C)C)cc2)cc1 (stereo unspecified),inactive,inactive,inactive,inactive,inactive,,inactive,inactive,,,inactive,inactive,inactive,,,,inactive,inactive,,
COc1nccnc1CC(C)C,inactive,inactive,inactive,inactive,,inactive,inactive,inactive,inactive,inactive,inactive,inactive,inactive,inactive,inactive,inactive,inactive,inactive,,
C[C@@H](O[C@H]1OCCN(Cc2n[nH]c(=O)[nH]2)[C@H]1c1ccc(F)cc1)c1cc(C(F)(F)F)cc(C(F)(F)F)c1,inactive,inactive,inactive,inactive,inactive,inactive,inactive,,inactive,,,inactive,inactive,,,inactive,inactive,inactive,,
O=CC=C(c1ccccc1)c1ccccc1,inactive,inactive,inactive,inactive,inactive,,inactive,inactive,,42.4 µM (active),inactive,inactive,inactive,,,inactive,inactive,,inactive,
ClC(Cl)Cl,inactive,inactive,inactive,inactive,inactive,inactive,,inactive,inactive,,,,,inactive,inactive,inactive,inactive,inactive,,
CCOC(=O)c1ccccc1C(=C1C=C(Br)C(=O)C(Br)=C1)c1cc(Br)c(O)c(Br)c1,inactive,inactive,inactive,inactive,inactive,inactive,inactive,,,,,,inactive,,,inactive,,inactive,,
O=C(N/N=C/c1ccc([N+](=O)[O-])o1)c1ccc(O)cc1,inactive,inactive,inactive,inactive,inactive,inactive,inactive,inactive,,inactive,,inactive,,,,inactive,inactive,inactive,,
O=C(Cl)c1cc(C(=O)Cl)cc(C(=O)Cl)c1,inactive,inactive,inactive,inactive,inactive,inactive,inactive,inactive,inactive,inactive,inactive,inactive,inactive,inactive,,inactive,inactive,inactive,,
C[C@@H](c1ncncc1F)C(O)(Cn1cncn1)c1ccc(F)cc1F (stereo partly specified),inactive,inactive,inactive,inactive,inactive,inactive,inactive,inactive,inactive,inactive,inactive,inactive,inactive,inactive,inactive,inactive,inactive,inactive,inactive,
CCCN(C1CCN(C(=O)C2CCNCC2)CC1)[C@@H]1CCc2ccc(OC)cc2C1,inactive,inactive,inactive,inactive,inactive,inactive,inactive,inactive,inactive,37.5 µM (active),17.4 µM (active),inactive,inactive,,,inactive,inactive,inactive,,
C=Cc1ccncc1,inactive,inactive,inactive,inactive,inactive,inactive,inactive,inactive,inactive,inactive,,inactive,inactive,inactive,inactive,inactive,inactive,inactive,inactive,
CC(CN)CCCN (stereo unspecified),inactive,inactive,inactive,inactive,inactive,inactive,inactive,,inactive,inactive,inactive,inactive,inactive,inactive,inactive,inactive,inactive,inactive,,
Nc1cccnc1N,inactive,inactive,inactive,inactive,inactive,inactive,,inactive,inactive,inactive,inactive,inactive,,inactive,inactive,,inactive,,,
CCN(CC)CCCN(c1ccccc1)C1Cc2ccccc2C1,,,,inactive,inactive,inactive,inactive,inactive,,,inactive,,inactive,,,,,inactive,,inactive
CC(=O)[C@]1(O)Cc2c(O)c3c(c(O)c2[C@@H](O[C@H]2C[C@H](N)[C@H](O)[C@H](C)O2)C1)C(=O)c1ccccc1C3=O,,,inactive,,,,,inactive,,,,,,inactive,,,,,,2.66 µM (active)
Oc1ccccc1-c1nnco1,inactive,inactive,inactive,inactive,inactive,inactive,inactive,inactive,inactive,inactive,inactive,,inactive,inactive,inactive,inactive,inactive,inactive,,
